Screens from PubChem.
Only some compounds are listed: those with a hit (about 19% of all), similar ones and a draw of the others.
TDP1 cell CPT: growth inhibition of DT40 Tdp1-/-;hTDP1 cells with camptothecin (screen for TDP1 inhibitors). chicken DT40 Tdp1-/-;hTDP1 cells + 20 nM CPT, ATP luminescence, 48 h. hit rate 12% among 420,000. Potency, µM (titrated, usually from 46.2 µM), for the others: at the top dose activity change, negative = growth inhibition, hits mostly inhibitors. AID 686979; also: potency is read from the fitted curve at half-maximal effect; nearly all actives have a fitted effect of over 55% in size
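Chicken DT40 Tdp1-/- cells stably complemented with human TDP1 were seeded at 400 cells/well in medium containing 20 nM camptothecin, exposed to pin-transferred compounds, and grown at 37 °C for at least 48 hr. Viability was read as ATP luminescence.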
HT1080 IDH1KD tx: HT-1080 IDH1 knockdown cell toxicity (counter line) | Potency, µM (titrated, usually from 46.1 µM), without a hit: top-dose activity, negative = toxicity, actives largely listed as cytotoxic | AID 686971 | HT-1080 IDH1 knockdown viability, ATP luminescence, 48 h | hit rate 2% among 360,000;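 also: potency is read from the fitted curve at half-maximal effect; 0% = DMSO wells and -100% = cell-free medium wells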
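Luminescent ATP read-out (CellTiter-Glo, 10 min at room temperature) after 48 h compound exposure at 37 °C gave viability of IDH1-knockdown HT-1080 cells. Activity was normalised to DMSO and cell-free wells, then fitted as concentration-response curves.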
DT40 TDP1 no CPT: qHTS for Inhibitors of human tyrosyl-DNA phosphodiesterase 1 (TDP1): qHTS in cells in absence of CPT. DT40 Tdp1-/- hTDP1 cells, no CPT, ATP luminescence, 48 h. Potency, µM (top dose mostly 46.2 µM), inactives show at the highest dose activity change, negative = growth inhibition, actives largely listed as inhibitors. hit rate 15% among 420,000. AID 686978, 2013; also: potency is read from the fitted curve at half-maximal effect; nearly all actives have a fitted effect of over 55% in size
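Compound effects on proliferation are scored in DT40 Tdp1-/-;hTDP1 cells in the absence of CPT. ATP levels (CellTiter-Glo luminescence) are recorded after a ≥48 hr, 37 °C incubation.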
HT1080-NT tox: kills 2HG-producing HT-1080-NT fibrosarcoma cells. HT-1080-NT fibrosarcoma viability, CellTiter-Glo ATP luminescence, 48 h. Potency, µM (doses to about 46.1 µM), for inactives: at the top dose activity, negative = less viability, usual class: cytotoxic. hit rate 1.6% among 360,000;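 also: NT is the 2HG producing partner of a matched IDH1 knockdown line; potency is read from the fitted curve at half-maximal effect; 0% = DMSO-treated cells and -100% = media-only wells without cells; nearly all actives have a fitted effect of over 55% in size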
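Compounds were tested in concentration-response format on HT-1080-NT cells for 48 hours at 37 degrees C. Cell viability came from CellTiter-Glo luminescence; curves were classified by r2, response magnitude and activity.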
uPA surface inh: blocks generation of uPA at the cell surface. hit rate 0.31% among 330,000. cell surface uPA generation assay, qHTS. Potency, µM (top dose mostly 38.3 µM), for inactives: top-dose activity change, negative = inhibition, actives largely listed as inhibitors; active = well fitted inhibition curve with a large enough effect; inconclusive = small, poorly fitted or top-dose-only effect; inactive = no such curve, though single readings can be large or run the other way; tested in mouse RAW 264.7 cells; also: potency is read from the fitted curve at half-maximal effect; nearly all actives have a fitted effect of over 55% in size
IL1B secr inh: inflammasome signaling inhibition, IL-1 beta readout. THP-1 LPS/ATP IL-1B secretion, AlphaLISA, 16 h; hits give low values. activity change, % at 57.5 µM. hit rate 4.7% among 360,000. AID 743279; in the data active = activity change below about -50%; inconclusive = mostly about -30% to -49%
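THP-1 cells pretreated 1 hr with compounds (up to 57.5 uM final), then stimulated with LPS (250 ng/mL final) plus ATP (1.25 mM final); secreted IL-1B measured by AlphaLISA after 16 hr, decreased signal indicating inhibition.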
* = called active by the depositor; ? = inconclusive; . = no result given. Unless noted, calls follow the shape of the dose curve; as a rule, active = well fitted curve in the direction sought with a large enough effect; inconclusive = small, poorly fitted or top-dose-only effect, or another doubt; inactive = no such curve, though single readings can be large; an effect the other way counts as inactive or inconclusive. Unless noted, % is scaled to controls: 0 for no effect and ±100 for the full control effect.

SMILES | TDP1 cell CPT | HT1080 IDH1KD tx | DT40 TDP1 no CPT | HT1080-NT tox | uPA surface inh | IL1B secr inh
CCOC(=O)N1CCN(c2ccc(C(=O)c3cccc(F)c3)cc2)CC1 | 13µM* | -1.2% | 20.6µM* | ? | -6.8% | ?
COc1cc2nc(CCc3ccccc3)oc(=O)c2cc1OC | 0.8% | -1.3% | 2.2% | 19.4% | -3.0% | -4.0
Cc1ccsc1CCN1C(=O)N(c2ccccc2)C(=O)C1CC(=O)Nc1ccc(F)cc1 (stereo not drawn) | ? | . | 14.6µM* | . | . | .
CC[C@@H](C)[C@@H]1CN([C@@H](CN2CCC[C@H]2CN2C(N)=NC[C@H]2C(C)C)C(C)C)C(=N)N1CCc1ccc(Cl)c(Cl)c1 | ? | -4.0% | 16.4µM* | -1.0% | 2.0% | -77.7*
COc1ccc(C(=O)N2N=C(c3cccs3)CC2c2ccccc2O)cc1 (stereo not drawn) | -4.5% | ? | 13µM* | ? | 4.4% | 25.4
CCOc1ccc(CNC(=O)c2ccc(Sc3ccc(C)cc3)c(NC(C)=O)c2)cc1OC | -22.7% | -7.7% | ? | -2.2% | -1.8% | -25.4
Cc1cc(-n2c(C)cc(C(=O)CSc3nnnn3-c3ccccc3)c2C)no1 | ? | ? | ? | ? | 0.0% | -21.7
O=c1c(C=NCc2cccnc2)c(C(F)(F)F)[nH]n1-c1nc2ccccc2s1 | -6.7% | ? | -23.3% | -34.9% | -10.1% | 16.8
COc1cccc(C(=O)NCC(=O)N/N=C/c2ccc3c(c2)OCO3)c1 | 0.8% | 3.3% | 5.2% | 3.2% | 3.1% | 55.1
O=[N+]([O-])c1ccccc1-c1ccc(C(=S)N2CCCC2)o1 | 25.9µM* | -9.8% | ? | 0.7% | -16.0% | 1.3
COc1ccc2cc3c(N)nn(C(=O)c4cccc(F)c4)c3nc2c1 | ? | 8.0% | ? | 0.0% | 9.9% | -12.3
CCc1ccc2c(CN3CCN(Cc4ccccc4)CC3)cc(=O)oc2c1 | -23.1% | -17.7% | ? | -10.3% | 1.6% | -61.2*
Cc1cc(C)c(Cn2c3ccccc3c3cnn(CC(=O)NCCCc4ccccc4)c(=O)c32)c(C)c1 | 18.4µM* | . | 20.6µM* | . | . | .
CC(C)C1C(c2ccccc2)NC(c2ccccc2)CC1(O)c1ccc(F)cc1 (stereo not drawn) | ? | ? | 14.6µM* | ? | -19.1% | 0.0
Cc1csc(SCC(=O)Nc2ccccc2[N+](=O)[O-])n1 | -7.1% | 7.1% | -14.9% | 13.3% | -1.5% | 6.9
COc1ccc(CNC(=O)CN2C(=O)CSc3ccc(S(=O)(=O)N4CCOCC4)cc32)c(OC)c1 | -10.7% | 0.2% | 18.3% | 6.2% | -2.4% | -6.3
Cc1cc(NC(=O)CSCC(=O)N2CCN(c3ccccc3)CC2)no1 | 10.9% | -5.8% | -19.5% | -1.6% | -3.6% | 16.2
O=C(CNC(=S)N(Cc1ccccc1F)C1CCCCC1)NCC1CCCO1 (stereo not drawn) | ? | 0.9% | ? | -2.9% | -3.4% | -68.2*
COCCn1nnnc1C(c1ccccc1)N1CCN(Cc2ccc3c(c2)OCO3)CC1 (stereo not drawn) | -10.7% | 4.0% | ? | 1.1% | -6.2% | -18.1
O=C1CCc2cc(S(=O)(=O)N3CCN(c4cccc(C(F)(F)F)c4)CC3)ccc2N1 | -26.6% | ? | -25.3% | -9.6% | . | 21.2
O=C(Nc1ccc(Br)cc1Cl)NC1CC1 | 7.1% | 8.0% | -1.8% | 5.1% | -2.5% | -20.5
CCOC(=O)c1c(C)oc2c1cc(NS(=O)(=O)c1ccc(C(=O)O)cc1)c1ccccc12 | -8.9% | -14.8% | -29.9% | -10.5% | 0.6% | 32.5
CC(C)NC(=O)c1ccc(Cn2c(SCc3ccc(F)cc3)nc3cccnc32)cc1 | -29.2% | . | -28.8% | . | . | .
Cc1ccc(S(=O)(=O)N(C)C)cc1NC(=O)COC(=O)c1ccc2c(=O)n3c(nc2c1)CCC3 | 2.1% | 2.7% | 4.6% | 3.3% | ? | 4.4
Cn1ccnc1SCC(=O)c1ccc(F)cc1 | 1.5% | 10.5% | -7.3% | 3.6% | -0.6% | -13.2
SMILES | TDP1 cell CPT | HT1080 IDH1KD tx | DT40 TDP1 no CPT | HT1080-NT tox | uPA surface inh | IL1B secr inh
Cc1nc2c(Cl)cccc2c2c1CC(CBr)O2 (stereo not drawn) | 14.6µM* | -9.2% | ? | -7.8% | 3.6% | 23.9
CC(C)CN(CC(C)C)S(=O)(=O)N1CCC(C(=O)NCCc2ccc(Cl)cc2)CC1 | ? | ? | ? | -27.4% | 12.2% | -3.3
O=S(=O)(c1ccc(Cl)cc1)N1CCc2ccccc21 | ? | 10.3% | 14.6µM* | 5.6% | 2.8% | 0.0
Cc1ccc(NC(=O)CN2C(=O)C(c3ccc(F)cc3)=NC2(C)C)c(C)c1 | -4.0% | . | -21.9% | . | . | .
Cn1nc(-c2ccccc2)c(C(O)c2ccc(Cl)cc2)c1Cl (stereo not drawn) | ? | -9.9% | ? | 0.5% | 1.2% | 20.9
COc1ccc(N2CCN(C(=O)C3Cc4ccccc4N3C(C)=O)CC2)cc1 (stereo not drawn) | ? | . | -28.1% | . | . | .
CN1C(=O)c2cccc3c(S(=O)(=O)NCCc4ccccc4)ccc1c23 | ? | -15.3% | 20.6µM* | -1.9% | -1.2% | 15.0
CC(C)NC(=O)C1CCN(C(=O)N2CCOc3ccc(Cl)cc32)CC1 | -27.8% | . | ? | . | . | .
COc1ccc(-c2nc3ccccc3nc2-c2ccc(OC)c(OC)c2)cc1OC | -3.7% | 5.3% | -2.6% | 6.7% | 29.3% | -13.9
COc1cccc(-c2nn(-c3ccc(C)cc3)cc2C(=O)N2CCc3cc(OC)c(OC)cc3C2)c1 | 18.4µM* | 20.6µM* | ? | ? | ? | -5.6
CC1CCc2c(sc(NC(=O)c3cc(-c4ccc(F)cc4)on3)c2C(N)=O)C1 (stereo not drawn) | -7.2% | . | -1.4% | . | . | .
Cc1ccc(-c2nc(CSc3nc4ccccc4c(=O)n3C)cs2)cc1 | 18.4µM* | -1.2% | 25.9µM* | 8.6% | 1.7% | 0.0
CCC(C)C(=O)OC1CCC=C2C=CC(C)C(CCC3CC(O)CC(=O)O3)C21 (stereo not drawn) | ? | ? | 23.1µM* | 11.6µM* | -13.9% | 67.5
COc1cccc([C@@H]2CC=C(C(=O)O)CN2S(=O)(=O)c2ccc(C)cc2)c1 | ? | -0.2% | -14.7% | 2.7% | 0.5% | 8.0
CCCCC(=O)Nc1ccc(C(=O)NNC(=S)NC(=O)c2ccco2)cc1 | 13µM* | -13.9% | 23.1µM* | -11.2% | -7.2% | 26.7
OCCN1CCN(c2nc(NCc3ccco3)c3ccccc3n2)CC1 | -25.8% | -6.7% | -14.2% | -7.7% | 2.5% | -15.6
CC(CNS(=O)(=O)c1ccccc1)(c1ccccc1)N1CCOCC1 (stereo not drawn) | -8.4% | 10.6% | -14.2% | 18.1% | 19.3% | 0.0
O=Cc1c(Cl)nc2ccccn2c1=O | 18.4µM* | ? | 16.4µM* | ? | -9.4% | -99.1*
COc1cc(CNC(=O)c2ccc3nc(Cc4ccccc4)oc3c2)cc(OC)c1OC | 6.51µM* | . | 2.59µM* | . | . | .
COc1cc(C(CCN2CCN(c3ccccc3)CC2)c2c(OC)cc(OC)c3c(C)cc(=O)oc23)cc(OC)c1OC (stereo not drawn) | 16.4µM* | -12.4% | 16.4µM* | -14.3% | ? | 0.0
